# Data reported in PubChem BioAssay (Tox21).
# Results filed as inconclusive are left out. A number with no mark means an inactive call. Activity calls are given as the source filed them. Calls come from the whole dose curve; as a rule, active = well fitted activation curve with a large enough effect in the signal ratio in the repeat runs (not every such curve was filed as active); inconclusive = weak or mixed curves, or effect the other way; inactive = no such curve, though single readings can be large or run the other way; the % refers to the signal ratio.
# Biological target: Peroxisome proliferator-activated receptor gamma (Homo sapiens) (UniProt P37231)
# Test: qHTS assay to identify small molecule agonists of the peroxisome proliferator-activated receptor gamma (PPARg) signaling pathway (AID 743094)
# Settings: HEK293H PPARg-UAS-bla, beta-lactamase FRET ratio, 17 h; series mostly up to 57 µM; activation: at the top concentration
# Excerpt: U.S. Tox21 Program National Center for Advancing Translational Sciences [NCATS] NIH Chemical Genomics Center [NCGC] U.S. Environmental Protection Agency [EPA] National Institutes of Environmental Health Sciences [NIEHS] National Toxicology Program [NTP] U.S. Food and Drug Administration [FDA] Tox21 Assay Overview: The peroxisome proliferator-activated receptors (PPARs) are lipid-activated transcription factors of the nuclear receptor superfamily with three distinct subtypes namely PPAR alpha, PPAR delta (also called PPAR beta) and PPAR gamma (PPARg). All these subtypes heterodimerize with Retinoid X receptor (RXR) and these heterodimers regulate transcription of various genes. PPAR-gamma receptor (glitazone receptor) is involved in the regulation of glucose and lipid metabolism. To identify the compounds that activate PPAR-gamma signaling, GeneBLAzer PPAR gamma UAS-bla HEK293H cell line (Invitrogen, Carlsbad, CA, USA) containing a beta-lactamase reporter gene under control of the control of an upstream activator sequence (UAS) stably integrated into HEK293H cells was used to screen Tox21 compound library.
# Tox21 Assay Protocol Summary: PPARg-bla cells were dispensed at 3000 cells/6uL/well in 1536-well black wall/clear bottom plates using a Multidrop Combi (Thermo Fisher Scientific, Waltham, MA) dispenser. After the assay plates were incubated at 37C and 5% CO2 for 5 h, 23 nL of compounds dissolved in DMSO, positive controls or DMSO only was transferred to the assay plate by a Pintool station (Kalypsys, San Diego, CA). The assay plates were incubated at 37C for 17 h. After 1 uL of LiveBLAzerTM B/G FRET substrate was added using a Bioraptr Flying Reagent Dispenser (FRD) workstation (Beckman Coulter, Indianapolis, IN, USA), the plates were incubated at room temperature for 1 h, and fluorescence intensity was measured by an Envision plate reader (PerkinElmer, Shelton, CT).
# % is set by controls: 0 for no effect and ±100 for the full control effect.
# Sequence of Peroxisome proliferator-activated receptor gamma (Homo sapiens) (P37231 whole entry, looked up): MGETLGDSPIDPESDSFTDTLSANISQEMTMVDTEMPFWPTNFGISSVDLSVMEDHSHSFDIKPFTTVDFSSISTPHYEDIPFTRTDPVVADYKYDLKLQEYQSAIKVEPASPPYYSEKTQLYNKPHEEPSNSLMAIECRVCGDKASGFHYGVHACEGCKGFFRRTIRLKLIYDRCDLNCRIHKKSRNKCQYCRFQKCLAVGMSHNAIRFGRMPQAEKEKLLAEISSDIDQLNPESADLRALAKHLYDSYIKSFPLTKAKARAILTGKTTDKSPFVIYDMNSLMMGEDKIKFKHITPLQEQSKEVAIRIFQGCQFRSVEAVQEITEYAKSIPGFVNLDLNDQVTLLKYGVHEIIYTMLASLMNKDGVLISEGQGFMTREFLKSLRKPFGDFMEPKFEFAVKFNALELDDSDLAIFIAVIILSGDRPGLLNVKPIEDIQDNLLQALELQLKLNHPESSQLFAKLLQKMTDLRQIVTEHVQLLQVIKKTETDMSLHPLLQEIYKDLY
SMILES,activation,Potency
CCCCCCCCCC(=O)O[C@H]1CC[C@H]2[C@@H]3CCC4=CC(=O)CC[C@]4(C)[C@H]3CC[C@]12C,-1.08%,
CC(=O)OC1CN2CCC1CC2 (stereo not given),-1.59%,
CCOc1ccc2c3c1O[C@H]1[C@@H](O)C=C[C@H]4[C@@H](C2)N(C)CC[C@@]341,-6.73%,
O=C(O)CCCO,0.0984% [at 78.9 µM],
C[N+]1([O-])[C@@H]2CC(OC(=O)[C@H](CO)c3ccccc3)C[C@H]1[C@@H]1O[C@@H]12 (stereo not given in full),,inactive
CN1CSC(=S)N(C)C1,-0.313%,
O=P1(N(CCCl)CCCl)NC(OO)CCO1 (stereo not given),1.71%,
O=P(O)(O)C(Cl)(Cl)P(=O)(O)O,1.1%,
[2H]C([2H])([2H])[C@H](N)Cc1ccccc1,-5.82%,
C[C@]12C=CC(=O)C=C1CC[C@@H]1[C@@H]2CC[C@]2(C)OC(=O)CC[C@@H]12,3.39%,
CC(C)NC(C)Cc1ccc(I)cc1 (stereo not given),-8.37%,
CCCC(=O)OC(C(Cl)(Cl)Cl)P(=O)(OC)OC (stereo not given),0.374%,
CN[C@@H]1C[C@@H](c2ccc(Cl)c(Cl)c2)c2ccccc21,-8.1%,
C1CN(P2(N3CC3)=NP(N3CC3)(N3CC3)=NP(N3CC3)(N3CC3)=N2)CCO1 (stereo not given),-6.59%,
NCC(O)c1cccc(O)c1 (stereo not given),0.802%,
CC(N)Cc1ccc(O)cc1 (stereo not given),-2.96%,
C[C@@H]1[C@H](O)[C@@H](C)/C=C/C=C/CC/C=C/C=C/C=C/C=C/[C@H](O[C@H]2O[C@@H](C)[C@H](O)[C@@H](N)[C@H]2O)CC2O[C@](O)(C[C@@H](O)[C@H](O)CC[C@@H](O)C[C@@H](O)C[C@@H](O)CC(=O)O[C@H]1C)C[C@H](O)[C@H]2C(=O)O,0.476%,
COC(=O)[C@H]1[C@@H](OC(=O)c2ccccc2)C[C@@H]2CC[C@H]1N2C,1.66%,
NC1=NC(=O)N2CC12 (stereo not given),2.42%,
C[C@]12CC[C@H]3[C@@H](CCC4=CC(=O)CC[C@@]43C)[C@@H]1CC[C@H]2O,-0.197%,

SMILES,activation,Potency
O=C(Nc1ccccc1-c1ccc(Cl)cc1)c1cccnc1Cl,-12.9% [at 78.9 µM],
Clc1ccc(C(Cn2ccnc2)OCc2csc3c(Cl)cccc23)c(Cl)c1 (stereo not given),6.82% [at 26.2 µM],
COc1ccc(OC)c(C[C@H](C)N)c1,-0.0497% [at 78.9 µM],
Cc1ccccc1-n1c(C)nc2ccccc2c1=O,,inactive
CCCCCN(C)CCC(O)(P(=O)(O)O)P(=O)(O)O,1.23%,
Oc1ccc2c3c1O[C@H]1[C@@H](O)CC[C@@]4(O)[C@@H](C2)N(CC2CCC2)CC[C@]314,0.111%,
CC(N)Cc1ccc2c(c1)OCO2 (stereo not given),0.397%,
CCCN1CCC[C@H](c2cccc(O)c2)C1,5.91%,
CCCCC[C@@H](O)C1C(=O)OC(C)[C@H](O)/C=C/C=C/C=C/C=C/C=C(\C)C(O)C(O)C(O)C[C@H](O)C[C@H](O)C[C@H](O)C[C@H](O)C[C@@H]1O (stereo not given in full),,inactive
CC1(C)S[C@@H]2[C@H](N)C(=O)N2[C@H]1C(=O)O,-1.03% [at 26.2 µM],
O=C(NC(=O)c1c(F)cccc1F)Nc1ccc(Cl)c(Oc2ncc(C(F)(F)F)cc2Cl)c1,5.64%,
Clc1ccccc1-c1ccccc1Cl,-8.21% [at 78.9 µM],
c1csc(C2(N3CCCCC3)CCCCC2)c1,-0.727%,
CCC1(c2ccccc2)C(=O)NC(=O)N(C(=O)c2ccccc2)C1=O (stereo not given),-2.94%,
CNC(C)C(O)c1ccc(O)cc1 (stereo not given),,inactive
CCC1(c2ccccc2)C(=O)NC(=O)N(C)C1=O (stereo not given),-0.728%,
C=CCN1CC[C@]23c4c5ccc(O)c4O[C@H]2[C@@H](O)C=C[C@H]3[C@H]1C5,0.561%,
C=CCC1([C@@H](C)CCC)C(=O)NC(=O)NC1=O,-5.89%,
O=C1CCCCC1CN1CCCCC1 (stereo not given),1.91%,
OCC(c1ccc(Cl)cc1)c1ccc(Cl)cc1,-10.6%,
